SARS PLP yeast – blocks SARS-CoV papain-like protease in a yeast assay. S. cerevisiae expressing SARS-CoV PLpro, growth rescue. Potency, µM (titrated, usually from 32.9 µM), inactives show at the top dose activity, positive = growth rescue, most hits filed as activators. hit rate 0.19% among 330,000. AID 485353; also: 0% is about no effect; nearly all actives have a fitted effect of over 55% in size
NS1 function inh – inhibitors of influenza NS1 protein function | hit rate 0.4% among 270,000 | Potency, µM (series often up to 46.1 µM), for the others: at the highest dose activity, positive = more growth; also: actives are rising curves; nearly all actives have a fitted effect of over 50% in size
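In this qHTS, NS1 from influenza A is expressed in budding yeast, where it slows growth. Cells are switched from glucose to 2% galactose medium (pH 6.0, -URA), treated with compound, and growth recovery is read at OD600.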
Pf growth 48h – P. falciparum growth inhibition at 48 hours (one generation); P. falciparum luciferase growth in erythrocytes, 48 h; Potency, µM (series often up to 28.7 µM), for inactives: at the highest dose activity change, negative = inhibition, hits mostly inhibitors; hit rate 5.9% among 310,000; AID 504832; active = well fitted inhibition curve with a large enough effect; inconclusive = small, poorly fitted or top-dose-only effect, or another doubt; inactive = no such curve, though single readings can be large or run the other way; also: % is scaled to controls: 0 for no effect and ±100 for the full control effect
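First compound was added to culture medium, then infected red cells at 0.1% parasitemia and 2% hematocrit (final). After incubation at 37 C under 5% CO2, luciferase detection reagent was dispensed and light output recorded.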
Pf growth 96h – inhibits malaria parasite growth, 96 h. P. falciparum luciferase reporter growth, 96 h. Potency, µM (top dose mostly 28.7 µM), inactives show top-dose activity change, negative = inhibition, actives largely listed as inhibitors. hit rate 6.9% among 320,000; active = well fitted inhibition curve with a large enough effect; inconclusive = small, poorly fitted or top-dose-only effect, or another doubt; inactive = no such curve, though single readings can be large or run the other way; also: % is scaled to controls: 0 for no effect and ±100 for the full control effect
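Infected RBCs, 2% Hct / 0.05% parasitemia final; luciferase-reporter P. falciparum; cpd 96 h, 37 C, 5% CO2; luciferase detection reagent; luminescence.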
Active calls of the source: *; ? = inconclusive; nt = no result given; ! = repeats disagree. Hits are enriched below; roughly 10% of the tested compounds scored in any of these assays. Unless noted, calls follow the shape of the full dose curve. Potency is read from the fitted curve at half-maximal effect.

SMILES	SARS PLP yeast	NS1 function inh	Pf growth 48h	Pf growth 96h
NS(=O)(=O)c1ccc(NC(=O)COc2cccc3ccccc23)cc1	0.9%	-3.1%	-6.0%	-24.8%
CC(CNC(=O)CCC(=O)N1CCOc2ccc(Cl)cc21)c1ccccc1 (stereo not drawn)	0.6%	-12.0%	?	13.1µM*
COc1ccc(C(CNCC(O)COc2c(C)ccc(C)c2C)N(C)C)cc1 (stereo not drawn)	-1.5%	-2.6%	nt	?
COC(=O)C1=C(c2ccccc2OCc2ccccc2)C[C@@H]2CC[C@H]1N2C(=O)NCc1ccc(Br)cc1	0.6%	nt	10.4µM*	?
C[C@@H](C(=O)NCC1CC1)[C@@H]1C[C@@]1(C)[C@@H](NC(=O)OCc1ccccc1)c1ccccc1	4.0%	-8.1%	4.15µM*	4.15µM*
CCCCN(C)CCNC(=O)c1cc2c(-c3cccc(OC)c3)nn(C)c2s1	-0.3%	1.0%	1.47µM*	-19.2%
C#CCN(CC=C)C(=O)c1ccc2nc(C3CCCCC3)oc2c1	-4.5%	-13.6%	1.1%	?
Cc1ccc(NC(=O)CN2CCN(C(=O)C3CCCO3)CC2)c(C)c1 (stereo not drawn)	-0.6%	4.3%	?	?
CC(C)Nc1ccc(C(CC(N)=O)NC(=O)Cc2ccc(Cl)cc2)cc1[N+](=O)[O-] (stereo not drawn)	2.3%	-2.4%	-17.8%	-16.7%
CCn1cc(C(=O)O)c(=O)c2cc(F)c(N3CCNC(C)C3)c(F)c21 (stereo not drawn)	nt	0.7%	nt	nt
CC(=O)NC(=S)Nc1ccc(NC(=O)c2cccnc2Cl)cc1	-1.5%	-7.2%	?	-3.6%
COc1ccc(CNc2ncc(-c3cccc([N+](=O)[O-])c3)n2C)c(OC)c1OC	-3.4%	-15.0%	-4.0%	4.65µM*
CCOC(=O)N1CCC(NCCNC(=O)c2cccc(F)c2)CC1	-7.8%	nt	3.8%	36.7%
CCC(C)NS(=O)(=O)c1cc2c3c(c1)CCC(=O)N3CCC2 (stereo not drawn)	-1.7%	2.4%	2.6%	4.7%
Cn1c(N)c(C(=O)COC(=O)/C=C/c2cccc(Br)c2)c(=O)n(C)c1=O	-5.3%	nt	13.1µM*	-112.2%
Cc1ccc(OC(C)C(=O)Nc2ccc(F)cc2)c([N+](=O)[O-])n1 (stereo not drawn)	4.3%	nt	-28.4%	24.2%
Clc1ccc(CSc2nnc(-c3ccccn3)n2Cc2ccco2)c(Cl)c1	5.7%	-33.4%	?	14.7µM*
COc1cccc(C(=O)Nc2ccc(-n3nncc3C(C)(C)C)cc2)c1	1.4%	nt	-0.8%	18.4%
Cc1nn2cnnc2c(C)c1Cc1c(F)cccc1Cl	2.2%	1.9%	nt	17.2%
COc1ccc(CN(C)CC2CCCN(CCc3ccc(F)cc3)C2)cc1OC (stereo not drawn)	19.7%	23.9%	?	4.65µM*
NC(=O)CC(NC(=O)Cc1cccc2ccccc12)c1ccc(NCCCN2CCCC2=O)c([N+](=O)[O-])c1 (stereo not drawn)	-10.0%	-8.6%	?	?
O=C(COC(=O)COc1cccc(C(F)(F)F)c1)NC1CCCC1	-4.2%	nt	8.8%	10.5%
Cc1cc(C)n(Cc2ccc(C(=O)N/N=C/c3ccc(-c4ccc([N+](=O)[O-])cc4)o3)o2)n1	10.1%	0.4%	-9.5%	5.22µM*
CC(=O)Nc1ccc(S(=O)(=O)NC(C)C(=O)NCC(c2ccco2)N(C)C)cc1 (stereo not drawn)	-2.9%	nt	-28.2%	16.0%
Cc1ccc(Cn2ccc(NC(=O)c3cc(-c4cccs4)on3)n2)cc1	5.1%	-1.9%	10.4µM*	?
SMILES	SARS PLP yeast	NS1 function inh	Pf growth 48h	Pf growth 96h
O=C(NCc1cccnc1)/C(=C/c1ccco1)NC(=O)c1ccccc1	2.8%	6.7%	28.4%	11.7µM*
CC(C)OCCCNc1ncnc2c1[nH]c1ccccc12	-2.6%	-22.5%	5.86µM*	?
OCCN(Cc1ccccc1)Cc1nc(CC2CC2)no1	-0.8%	-6.5%	4.4%	1.65µM*
c1ccc(CNCCc2c[nH]c3ccccc23)cc1	-3.3%	9.1%	-6.5%	-0.9%
Cc1ccc(NC(=O)CN(C)C(=O)c2cccc(-n3cccc3)c2)cc1	1.6%	nt	30.6%	7.2%
COc1ccc(Cl)cc1S(=O)(=O)N1CCC(C(=O)NC2CC2)CC1	3.9%	2.0%	?	8.28µM*
C=C(C)c1cccc(C(C)(C)NC(=O)Nc2ccc(Cl)cn2)c1	-70.9%	-25.9%	8.9%	?
COc1cc(NC(=O)C2CCCN2C(=O)OCc2ccccc2)cc(OC)c1 (stereo not drawn)	1.3%	-10.9%	7.38µM*	0.2%
Cc1cccn2c(=O)c3cc(C(=O)NCCN4CCOCC4)n(Cc4ccccc4)c3nc12	2.2%	-3.1%	31.1%	12.5%
Cc1cc(-c2ccccc2)cc(C)[n+]1Cc1ccccc1	1.4%	nt	0.738µM*	0.37µM*
CCOC(=O)c1c(C)n(C)c2ccc(O)c(CN3CCC(C)CC3)c12	-2.9%	-13.3%	?	10.4µM*
O=C(N/N=C1/CN2CCC1CC2)c1cc2ccccc2cc1O	-1.0%	7.0%	13.1µM*	31.6%
CCOC(=O)N1CCC(N2Cc3cccc(C(=O)N4CCN(c5cccc(Cl)c5)CC4)c3C2=O)CC1	3.1%	nt	-13.3%	?
COc1ccc(S(=O)(=O)N2CCCCCC2)cc1NC(=O)c1c2c(nc3ccccc13)CCN(Cc1ccccc1)C2	26.4%	23.1%	1.47µM*	1.47µM*
COc1cccc(CNC(=O)C2CCC(=O)N(CC3CCCCC3)C2)c1OC (stereo not drawn)	1.6%	-1.5%	-7.0%	-19.3%
Cc1cc(C[n+]2cc(Br)ccc2N)c2ncccc2c1	-0.1%	-12.7%	9.28µM*	13.1µM*
CCOC(=O)C1CCCN(CC(=O)Nc2cccc(C(C)=O)c2)C1 (stereo not drawn)	0.5%	2.9%	0.0%	-14.3%
C=C(C)c1cccc(C(C)(C)NC(=O)Nc2cccnc2)c1	0.2%	1.0%	?	4.65µM*
CCCCCC(=O)N[C@@H](c1ccccc1)[C@@H](O)C(=O)O[C@H]1C[C@@]2(O)[C@@H](OC(=O)c3ccccc3)C3[C@](C)(C(=O)[C@H](OC(C)=O)C(=C1C)C2(C)C)[C@@H](O)C[C@H]1OC[C@@]31OC(C)=O (stereo partly drawn)	0.3%	-16.6%	?	?
CCCc1nc(C)c2c(=O)[nH]c(-c3cc(S(=O)(=O)N4CCN(CC)CC4)ccc3OCC)nn12	nt	nt	?	7.57µM*
CCN1CCCC1CNC(=O)c1cc2c(-c3cccc(OC)c3)nn(C)c2s1 (stereo not drawn)	6.2%	-3.2%	?	5.86µM*
O=C(CSc1nc2ccccc2n1Cc1ccccc1Cl)N/N=C/c1ccccc1C(=O)O	-0.5%	?	?	5.22µM*
COc1ccc(CNc2ncnc3c2[nH]c2cc(OC)c(OC)cc23)cc1	-8.2%	18.9%	2.08µM*	1.65µM*
CCOc1ccc(-c2nn[nH]n2)cc1OCC	7.4%	6.5%	5.9%	?
COc1ccc(C(=O)CSc2n[nH]c(-c3ccco3)n2)cc1	0.8%	-99.2%	8.2%	1.17µM*
CCOc1c(C)cc(S(=O)(=O)NCc2ccccn2)c(C)c1C	0.2%	-3.5%	21.8%	8.2%
Cc1cc(N2CCN(c3ccc(C(F)(F)F)cc3[N+](=O)[O-])CC2)c2ccccc2n1	1.2%	-16.0%	13.1µM*	7.38µM*
COc1ccc(S(=O)(=O)N(C)C)cc1NC(=O)CSC(C)C(=O)Nc1cc(C)on1 (stereo not drawn)	0.9%	nt	-10.0%	?
Cc1cccc2c1-c1sc(C(=O)Nc3cccnc3)cc1CO2	1.0%	-11.5%	?	-5.3%
Cc1ccccc1OCC(=O)NNC(=O)Cn1[nH]c(=O)c2ccccc2c1=O	-9.7%	nt	nt	nt

High-throughput results deposited in PubChem by National Center for Advancing Translational Sciences (NCATS).
